These results are taken from PubChem BioAssay AID1851 (National Center for Advancing Translational Sciences (NCATS), 2009).

Several values for one entry are separate records, joined by “and”; a condition that tells them apart may be missing. Equal values may be shown once. The campaign covered roughly 16,000 compounds. About 5,100 (32%) were called active. Inconclusive results (about 25%) are left out. The list shows a part of the results. Values without a mark were called inactive. Calls follow the shape of the dose curve; as a rule, active = well fitted curve in the direction sought with a large enough effect; inconclusive = small, poorly fitted or top-dose-only effect, or effect the other way; inactive = no such curve, though single readings can be large or run the other way.
% is scaled to controls: 0 for no effect and ±100 for the full control effect.

This experiment deals with Cytochrome P450 3A4 (Homo sapiens) (UniProt P08684). The experiment is described as follows: Cytochrome panel assay with activity outcomes. The note with it: recombinant CYP, pro-luciferin dealkylation, luminescence, p450-cyp3a4; series mostly up to 57.1 µM; activity, negative = inhibition: at the top concentration.
Chain of Cytochrome P450 3A4 (Homo sapiens) (P08684 whole entry, looked up): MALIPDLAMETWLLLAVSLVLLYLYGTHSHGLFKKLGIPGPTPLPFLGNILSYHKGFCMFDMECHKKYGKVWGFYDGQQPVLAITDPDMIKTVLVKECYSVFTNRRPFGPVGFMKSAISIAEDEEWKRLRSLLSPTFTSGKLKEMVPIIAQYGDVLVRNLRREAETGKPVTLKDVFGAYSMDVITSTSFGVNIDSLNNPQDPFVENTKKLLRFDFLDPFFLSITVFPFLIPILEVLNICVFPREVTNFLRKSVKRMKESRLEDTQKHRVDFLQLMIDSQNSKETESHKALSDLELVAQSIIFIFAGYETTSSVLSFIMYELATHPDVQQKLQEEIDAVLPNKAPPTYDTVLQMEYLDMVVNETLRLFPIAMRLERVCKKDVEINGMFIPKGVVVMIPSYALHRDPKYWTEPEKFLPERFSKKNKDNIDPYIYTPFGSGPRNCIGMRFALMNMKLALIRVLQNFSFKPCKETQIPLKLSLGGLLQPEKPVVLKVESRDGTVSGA
Consider `CSc1nnc(-c2sc(-c3ccccc3)nc2C)n1C`, for which the “activity, negative = inhibition” value is 10.5%.

Consider `O=C(OCCN1CCOCC1)C1(c2ccccc2)CCCCC1`, for which the AC50 is 3.16 µM (active) and 1.58 µM (active).

As to `CCCc1cc2c(=O)c(-c3ccc4c(c3)OCCO4)coc2cc1OC(=O)c1ccco1`, the activity, negative = inhibition was 9.62% [at 2.29 µM].

For the compound `CCCCCCCCOC1OC(CO)C(O)C(O)C1NC(C)=O` (stereo unspecified), the “activity, negative = inhibition” value is -7.28%.

`CCC/C=C(\CCC)C(NP(=O)(c1ccccc1)c1ccccc1)c1ccc(C(F)(F)F)cc1` (stereo unspecified): the AC50 (usually the midpoint of the concentration-response curve, whichever way the signal moves) is 3.16 µM (active).

For `CCOC(=O)Nc1nc(-c2ccccc2)c(C)s1`, the “activity, negative = inhibition” value is -11.6% [at 11.4 µM].

Take `Cn1c(=O)cc(SCC(=O)NCCN2CCN(c3ccccc3F)CC2)c2cc(Cl)ccc21`: the AC50 is 14.1 µM (active).

As to `O=C(O)CC[C@@H](C(=O)O)N1C(=O)c2ccccc2C1=O`, the activity, negative = inhibition is -3.86% [at 11.4 µM].

Turning to `O=C(O)CN(CCOCCOCCN(CC(=O)O)CC(=O)O)CC(=O)O`, the “activity, negative = inhibition” value was 6.56%.

Regarding `CN(C)c1ncc2nc(-c3cc(F)cc(F)c3)c(=O)n(C[C@H]3CCCO3)c2n1`, the “activity, negative = inhibition” value is -8.08%.

As for `Oc1c(Br)cc(CN(Cc2cc(Br)c(O)c(Br)c2)C2CCCCC2)cc1Br`, the activity, negative = inhibition is -9.71% [at 11.4 µM].

For `COc1cccc(/C=N/NC(=O)c2cc(-c3cccn3C)n[nH]2)c1`, the “activity, negative = inhibition” value was -9.54% [at 2.29 µM].

On to `CC1CN(C(=O)c2cc3c(s2)CCC3)CC(C)O1` (stereo unspecified), for which the “activity, negative = inhibition” value is 12.9%.

Take `Cc1cccc(NC(=O)CC2Nc3cccc4cccc(c34)NC2=O)c1` (stereo unspecified): the half-maximal activity concentration (AC50) was 2.51 µM (active).

With `Cc1noc(C)c1-c1nc(N2CCN(C)CC2)c2ccccc2n1`, the “activity, negative = inhibition” value is -26.4%.

As for `Cc1c(Nc2cc(N3CCCC(C)C3)c3nonc3c2[N+](=O)[O-])c(=O)n(-c2ccccc2)n1C` (stereo unspecified), the “activity, negative = inhibition” value is -11.2%.

In the case of `NNC(=O)CCSc1ccccc1`, the AC50 was 3.98 µM (active).

As for `CN1CC(c2ccccn2)C2(SC(=S)N(Cc3ccccc3)C2=O)C12C(=O)Nc1ccccc12` (stereo unspecified), the AC50 was 4.47 µM (active).

Regarding `CC(N)=O`, the “activity, negative = inhibition” value was -7.41%.

For `CCOC(=O)c1c(-c2ccccc2)csc1NC(=O)c1cccc(N2C(=O)CCC2=O)c1`, the “activity, negative = inhibition” value was 28.3%.

Consider `CC(C)=NO[C@@H](C)c1cn([C@H](CO)Cc2ccccc2)nn1`, for which the activity, negative = inhibition is -28.8% [at 11.4 µM] and -23.4% [at 11.4 µM].

On to `CC(=O)C1=C(NC(=O)c2ccc(F)cc2)CC2C1C2(C)C` (stereo unspecified), for which the activity, negative = inhibition was 10% [at 2.29 µM].

As to `CC(C)c1ccc(NC(=O)N(CCc2nc3ccccc3[nH]2)C2CCCC2)cc1`, the activity, negative = inhibition was -18.7% [at 2.29 µM].

For the compound `CCCCN1C(=O)C(NC(=O)c2cccnc2)(C(F)(F)F)C2=C1CC(C)(C)CC2=O` (stereo unspecified), the AC50 was 7.94 µM (active).

On to `COc1ccc2[nH]cc(CCNc3cc(-c4ccccc4C(F)(F)F)ncn3)c2c1`, for which the AC50 was 5.01 µM (active).

As to `CO[C@H]1COC(=O)C/C=C\[C@H](C)[C@@H](NS(=O)(=O)c2ccc(C)cc2)COC(=O)C/C=C\[C@@H]1C`, the AC50 is 3.16 µM (active).

As for `O=C(O)CCCSc1ccccc1`, the activity, negative = inhibition is 5.11% [at 11.4 µM].

As to `N#C/C(=C\c1ccc(O)c(O)c1)C(=O)Nc1ccccc1`, the AC50 is 15.8 µM (active).

As for `FC(F)Sc1ccc(N=C2NN=C(c3ccc4c(c3)OCCO4)CS2)cc1`, the AC50 was 12.6 µM (active).

Consider `CCOC(=O)c1c(C)[nH]c(C)c1C(=O)COC(=O)c1ccc(S(=O)(=O)N(CC)CC)cc1`, for which the half-maximal activity concentration (AC50) was 0.282 µM (active).

Take `CCN(CC)CCOC(=O)c1c(C)n(C)c2ccc(OC)cc12`: the “activity, negative = inhibition” value was -23.9%.

Consider `Cc1cc(C)n(CC(=O)N/N=C/c2ccco2)n1`, for which the “activity, negative = inhibition” value was 8.54%.

With `CS(=O)(=O)Nc1c(O)ccc2c1CCC[C@H]2C1=NCCN1`, the “activity, negative = inhibition” value is -4.57%.

As for `CC(C(=O)NC1CCCC1)N(C(=O)c1ccc(-c2ccccc2)[nH]1)c1ccccc1F` (stereo unspecified), the AC50 is 3.98 µM (active).

For `O=C(O)[C@H]([C@H]1NCCS1)N1Cc2ccccc2C1`, the activity, negative = inhibition was -4.44% [at 11.4 µM].

For the compound `Fc1ccc(N2CCN(c3ccc4c(C(F)(F)F)cc(C(F)(F)F)nc4n3)CC2)cc1`, the AC50 was 10 µM (active).

Consider `Cc1ncc(N=Nc2ccccc2Cl)c(-c2ccccc2)n1`, for which the “activity, negative = inhibition” value is -21.3%.

As for `CN1C(=O)C(CC(N)=O)N(NC(=O)c2ccc(Cl)cc2)C1=S` (stereo unspecified), the “activity, negative = inhibition” value is -10.7%.

On to `Nc1ccc(N(c2ccccc2)c2ccc(N)cc2)cc1`, for which the AC50 was 1.78 µM (active).

Regarding `O=C(c1ccc(S(=O)(=O)N2CCCCCC2)cc1)N1CCC(CN2C(=O)c3cccc4cccc(c34)C2=O)CC1`, the “activity, negative = inhibition” value was -12.4%.

For the compound `C[N+]1(C)CCc2cc3c(cc2[C@@H]1[C@@H]1C(=O)Oc2c1ccc1c2OCO1)OCO3`, the AC50 is 12.6 µM (active) and 15.8 µM (active).

As to `CC(=O)c1ccc(OC(=O)C2c3ccccc3Oc3ccccc32)cc1`, the activity, negative = inhibition is 10.9% [at 2.29 µM].

On to `CCCCN1C(=O)C(NC(=O)C2CC2)(C(F)(F)F)C2=C1CC(C)(C)CC2=O` (stereo unspecified), for which the activity, negative = inhibition is 5.27% [at 2.29 µM].

`CCn1c(C)[n+](CCCS(=O)(=O)[O-])c2cc(Cl)c(Cl)cc21`: the “activity, negative = inhibition” value was 3.69%.

On to `Cc1cccc(NC(=O)C23CCC(C)(C2Br)C3(C)C)c1` (stereo unspecified), for which the concentration at half-maximal activity (AC50) is 12.6 µM (active).

Take `COc1ccc(-n2ncc3c(NCC4CCCO4)ncnc32)cc1` (stereo unspecified): the “activity, negative = inhibition” value is -18.3%.

For the compound `CCN(CC)C[C@@H]1CCCCN1CC(=O)N1c2ccccc2C(=O)Nc2cccnc21`, the AC50 is 12.6 µM (active).

For `COc1ccc2[nH]cc(CCNc3ncnc4ccc(-c5c(C)noc5C)cc34)c2c1`, the AC50 was 3.16 µM (active).

In the case of `CC(NC(=O)CSc1nc(=O)cc(N)n1CCc1ccccc1)c1ccccc1` (stereo unspecified), the AC50 was 0.178 µM (active).

As to `CCOc1ccc(-c2cc(CCCC(=O)NCCc3ccc(OC)c(OC)c3OC)no2)cc1`, the AC50 was 7.08 µM (active).

Regarding `O=C(O)c1cc2c(o1)CCC/C2=N\O`, the “activity, negative = inhibition” value is -14.2%.

Consider `COn1c(SCc2cccc(Cl)c2)nc2ccccc2c1=O`, for which the “activity, negative = inhibition” value was -25.3%.

For `COc1ccc2c(Cc3c4ccccc4cc4ccccc34)cncc2c1O`, the AC50 is 1 µM (active).

Regarding `COc1cccc(OC)c1OCCNC[C@@H]1COc2ccccc2O1`, the AC50 was 2 µM (active) and 2.51 µM (active).

`Oc1[nH]c2ccccc2c1/C=N/c1nccs1`: the AC50 is 15.8 µM (active).

For the compound `Cc1nn(-c2ccccc2)c(-c2ccccc2)c1C(=O)O`, the “activity, negative = inhibition” value is -1.38%.

As to `O=C(NC(=S)NNC(=O)c1cccs1)c1ccco1`, the activity, negative = inhibition was -0.791% [at 2.29 µM].

With `COc1ccc(-c2ccc3c(n2)CCCN3C[C@H](O)CN2CCCc3nc(C)c(C)cc32)cc1`, the activity, negative = inhibition is -46.4% [at 11.4 µM].

`CCOC(=O)c1sc(N(Cc2ccccc2)C(=O)CN2C(=O)CN(C)C2=O)nc1C`: the AC50 is 12.6 µM (active).

Consider `CNc1ncnc2ccc(-c3ccccc3CN(C)C)cc12`, for which the AC50 was 7.94 µM (active).

As to `COC(=O)[C@@]1(Cc2ccc(F)cc2)[C@H]2c3cc(C(=O)N(C)C)n(Cc4ccc(Cl)c(C(F)(F)F)c4)c3C[C@H]2CN1C(=O)c1ccccc1`, the AC50 was 2 µM (active).

`Cc1ccc(/C=N\Nc2nc3ccc(Cl)cc3[nH]2)o1`: the AC50 was 8.91 µM (active).

Turning to `COc1ccccc1N1CCN(C(=O)C(NS(=O)(=O)c2cccs2)c2ccccc2)CC1` (stereo unspecified), the AC50 is 2 µM (active).

In the case of `COc1ccc(CNC(=O)C(c2ccc(C)cc2)N(Cc2cccs2)C(=O)c2ccc3c(c2)OCCO3)cc1` (stereo unspecified), the AC50 was 1 µM (active).

As to `Cc1ccc(C)c(N/C(N)=N/c2nc(C)cc(C)n2)c1`, the “activity, negative = inhibition” value was -18.9%.

Regarding `O=S(=O)(c1ccccc1)N1CCC2(CCCN(Cc3ccncc3)C2)CC1`, the AC50 was 3.98 µM (active).

Take `COC(=O)N1CCC2(CCN(Cc3cc(C(F)(F)F)cc(C(F)(F)F)c3)CC2)CC1`: the “activity, negative = inhibition” value is -24.3%.

On to `N#Cc1cccc(-c2cncnc2NCc2cccnc2)c1`, for which the AC50 is 1.26 µM (active).

With `C[C@H](Nc1ncnc2sc3c(c12)CCC3)C(=O)O`, the “activity, negative = inhibition” value is -10.2%.

On to `CC(C)(C)c1ccc(COC(=O)CNC(=O)CNC(=O)Cc2ccccc2)cc1`, for which the AC50 is 12.6 µM (active).

In the case of `Cc1sc(N/N=C/C=C/c2ccccc2)nc1-c1ccccc1`, the activity, negative = inhibition is -9.33% [at 11.4 µM].

Turning to `Cc1cc(Cl)ccc1OCC(=O)N/N=C1\CCCc2ccccc21`, the AC50 was 12.6 µM (active).

Consider `C=CCn1c(SCC(=O)N2CC(=O)Nc3ccccc32)nc2scc(-c3ccccc3)c2c1=O`, for which the AC50 was 2.82 µM (active).

With `CC(=O)c1c(C)nc(-c2ccccc2)n1O`, the “activity, negative = inhibition” value was -11%.

On to `NC(=O)CNC(=O)[C@@H]1CC2(CC(c3ccc(Cl)cc3)=NO2)CN1C(=O)c1ccccc1` (stereo partly specified), for which the activity, negative = inhibition was 16.2% [at 2.29 µM].

On to `O=C(N/N=C\c1cn(-c2ccccc2)nc1-c1ccccc1)c1ccc2c(c1)OCO2`, for which the half-maximal activity concentration (AC50) was 1.58 µM (active).

In the case of `c1ccc2c(CSCc3cccc4ccccc34)cccc2c1`, the activity, negative = inhibition was -3.97% [at 11.4 µM].

Turning to `FC(F)(F)c1cc(CN2CC3(CCNCC3)C2)cc(C(F)(F)F)c1`, the “activity, negative = inhibition” value was -20.6%.

As to `CS(=O)(=O)Nc1cccc(-c2nccc(-n3ccnc3)n2)c1`, the AC50 is 1.58 µM (active).

For the compound `CC(=O)OC[C@@H]1O[C@@H](O/N=C2/C[C@@H](O)[C@@H](O)[C@@H]3[C@@H]4C(=O)N([C@@H](C)c5ccccc5)C(=O)[C@H]4CC[C@H]23)[C@H](OC(C)=O)[C@H](OC(C)=O)[C@@H]1OC(C)=O`, the “activity, negative = inhibition” value was -29.1% [at 11.4 µM].

As for `C#CCSc1nnc(-c2cc3c(C(F)(F)F)nn(C)c3s2)n1C`, the AC50 is 7.94 µM (active).

On to `COCCn1c(=O)c(CCc2ccccc2)nc2cnc(Oc3ccc(OC)cc3)nc21`, for which the AC50 was 3.16 µM (active).

Take `c1ccc(C(CCN2CC3CCC(CC3)C2)c2ccccc2)cc1`: the activity, negative = inhibition is -1.84% [at 11.4 µM].

Take `Cc1cc(N)ccc1NC(=O)c1ccccc1`: the “activity, negative = inhibition” value is -26.1%.

Take `CCOC(=O)N/N=C1/C[C@@H](O)[C@@H](O)[C@@H]2[C@@H]3C(=O)N(c4cccc(Oc5ccccc5)c4)C(=O)[C@H]3CC[C@@H]12`: the activity, negative = inhibition was -28.7% [at 11.4 µM].

Turning to `O=C(Nc1ccc(-c2csc(-c3ccccc3)n2)cc1)c1ccccc1Cl`, the “activity, negative = inhibition” value is 13.2%.

In the case of `COc1cccc(NC(=O)c2oc3ccccc3c2NC(C)=O)c1`, the AC50 was 11.2 µM (active).

Turning to `COc1ccc(-c2noc(N(C)CC(=O)Nc3cccc(C(F)(F)F)c3)n2)cc1`, the AC50 was 12.6 µM (active).

On to `COc1cc(/C=C2/C(=N)N3C=CSC3=NC2=O)ccc1OCCCOc1c(C)cccc1C`, for which the AC50 is 20 µM (active).

As to `Cc1noc(C)c1C(=O)N1CCC[C@@]2(CCN(Cc3nccs3)C2)C1`, the AC50 is 15.8 µM (active).

In the case of `COc1ccc(OC[C@@H](CO)OC)cc1`, the activity, negative = inhibition was -12.9% [at 11.4 µM].
